Experimental findings from PubChem BioAssay are described below.

The experiment can be described thus: small molecules captured by biotinylated probe aFGF10 – biochemical, small-molecule microarray, fluorescence 635/667, stem cell growth factor project, primary screen (AID 1071).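 Note: score merges 667 nm spot intensity and signal to noise from triplicate slides.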 The settings on record: higher = more signal.
In the case of `CN1C(=O)C2C=CC(C(O)c3cc(C(F)(F)F)cc(C(F)(F)F)c3)N(N3CCCCC3)C2C1=O` (stereo unspecified), the composite z-score amounted to 0.395. In the case of `CC(C)[C@@H](CO)NC(=O)[C@H]1[C@@H](c2ccccc2)N(c2ccccc2)O[C@@H]1C` it was 0.439; in that of `COc1cc2c(cc1O)C(C1CC1)N(Cc1cc3c(cc1Br)OCO3)CC2` (stereo unspecified), -0.974. The result for `C=CCNC(=O)[C@H]1[C@@H]2C(=O)O[C@@H](c3ccccc3)[C@@H](c3ccccc3)N2[C@@H](c2ccccc2OCCO)[C@]12C(=O)Nc1ccc(C#CC3=CCCCC3)cc12` reads 0.88. Compound `O=C1C2C=CC(C(O)c3ccc(F)cc3)N(Nc3ccccc3F)C2C(=O)N1c1ccccc1` (stereo unspecified) had a composite z-score of 0.439. The result for `COc1cc(OC)c(C(O)C2C=CC3C(=O)NC(=O)C3N2Nc2ccc(Cl)cc2Cl)cc1Br` (stereo unspecified) reads 0.141; that for `COc1cc2c(cc1O)C=[N+](Cc1cccc(OC(F)(F)F)c1)CC2`, -0.0214; that for `COc1ccc([Si](C)(C)[C@H]2[C@H](CC(=O)N3Cc4ccccc4C[C@H]3CO)O[C@@]3(C(=O)N(Cc4ccc(N5CCC5=O)cc4)c4ccccc43)[C@@H]2C)cc1`, 0.265. Regarding `Cc1ccc(S[C@]2(C(=O)NCCN3CCOCC3)CC(=O)N(Cc3ccccc3)[C@@H]2c2ccc(CO)cc2I)cc1`, the composite z-score was -0.165.

Regarding `COCCOC(=O)N1C(=O)[C@@]2(c3cc(C#Cc4ccc(OC)cc4)ccc31)[C@H](C(N)=O)[C@H]1C(=O)O[C@H](c3ccccc3)[C@H](c3ccccc3)N1[C@@H]2c1ccccc1OCCO`, the composite z-score was found to be 1.11. `[N-]=[N+]=NCc1ccccc1C[C@]1(C(=O)NCC(O)CO)N=C(c2ccc(OCCCO)cc2)O[C@H]1c1ccccc1` (stereo partly specified): the composite z-score is -0.48. With `C#CCN(Cc1ccccc1Br)C(/C=C/c1ccccc1)CO` (stereo unspecified), the composite z-score is 0.0126. Turning to `C#CCN(CC=C(C)C)[C@H](CO)c1ccccc1`, the composite z-score is -0.078.

With `COc1ccc([Si](C)(C)[C@H]2[C@H](CCO)O[C@@]3(C(=O)N(Cc4ccc(N5C(=O)COc6ccccc65)cc4)c4ccccc43)[C@@H]2C)cc1`, the composite z-score is -0.164. The result for `CO[C@H]1O[C@H](CO)[C@@H](OC(=O)Nc2ccc(Br)cc2)[C@H](OC(=O)c2cc3ccccc3[nH]2)[C@H]1OC(=O)c1cc2ccccc2[nH]1` reads 0.724; that for `CN1C(=O)C2C=CC(C(O)c3ccccc3)N(Nc3ccccc3)C2C1=O` (stereo unspecified), -1.06.

Take `COC(=O)[C@@]1(Cc2ccc(F)cc2)[C@H]2c3cc(C(=O)N4CCCC4)n(Cc4ccc(C)o4)c3C[C@H]2CN1C(=O)c1ccccc1`: the composite z-score is 0.883. The result for `CCCCC(=C=CC[C@@H](O)c1ccccc1OCCO)CCO` reads 0.352; that for `CC(=O)N1Cc2ccccc2C[C@@]2(COC(c3ccc(OCCCO)cc3)=N2)C1=O`, 0.51. `C[C@]1(C(=O)NC2CC2)c2ccccc2C(=O)N(Cc2cc(C(F)(F)F)cc(C(F)(F)F)c2)[C@H]1c1ccc(CO)cc1` yielded a composite z-score of 0.31. In the case of `CCCC[C@@H]1C[C@H]1[C@@H](NC(=O)c1ccco1)c1ccc(C(=O)OC)cc1` it was 0.286. In the case of `C[C@@]1([C@@H](NC(=O)c2ccccc2)c2ccc(-c3ccccc3)cc2)C[C@H]1C1CCCCC1` it was -0.227.

In turn, `COCCOC(=O)N1C(=O)[C@@]2(c3cc(C#CC4=CCCCC4)ccc31)[C@H](c1ccc(O)cc1)N1[C@H](c3ccccc3)[C@H](c3ccccc3)OC(=O)[C@H]1[C@@H]2C(N)=O` had a composite z-score of 0.54. The result for `O=C1C2C=CC(C(O)C(c3ccccc3)c3ccccc3)N(n3cnnc3)C2C(=O)N1Cc1ccccc1` (stereo unspecified) reads 0.784. In the case of `CN(C)CCCC[C@@H]1NC(=O)[C@H]2C[C@@H](C(=O)NCCCCCNC(=O)CS)[C@@H](c3cccc(OCCO)c3)N2C1=O` it was -0.0727; in that of `O=C(O)[C@@]1(CCS(=O)(=O)c2ccccc2)COC(c2ccc(OCCCO)cc2)=N1`, -0.0573.

As to `[N-]=[N+]=NCc1ccccc1[C@@H]1OC(c2ccc(OCCCO)cc2)=N[C@]1(Cc1ccccc1N=[N+]=[N-])C(=O)N1CCOCC1`, the composite z-score turned out to be 0.636. In the case of `CC(C)N1C(=O)[C@@]2(Cc3ccccc31)c1ccccc1C(=O)N(C1CCCCC1)[C@H]2c1ccc(CO)cc1` it was 0.397; in that of `CCOC(=O)[C@H]1C/C=C/C[C@H](C(=O)OCC)C(=O)O[C@H]2[C@@H](OC)O[C@H](CO)[C@@H](OC(=O)Nc3ccc(C#N)cc3)[C@@H]2OC1=O`, 0.287. The result for `COc1ccc(C(O)C2C=CC3C(=O)N(c4ccccc4)C(=O)C3N2Nc2ccccc2F)cc1OCc1ccccc1` (stereo unspecified) reads 0.775. In the case of `CN(C)C(=O)[C@]1(Cc2ccccc2CN=[N+]=[N-])N=C(c2ccc(OCCCO)cc2)O[C@@H]1c1ccccc1CN=[N+]=[N-]`, the composite z-score was 1.18.
